# Bioassay records deposited in PubChem BioAssay by National Center for Advancing Translational Sciences (NCATS).
# DRD3 antagonist = antagonists of human D3 dopamine receptor. max response, negative = inhibition, %. hit rate 2.5% among 360,000. D3R cells, DiscoveRx beta-arrestin luminescence, antagonist mode; active compounds read low; in the data active means max response below about -50%; inconclusive means no clear call, values can overlap the other calls; further: on the % scale 0 is the no-effect control and ±100 the full control effect
# Target sequence (P35462 whole entry, looked up): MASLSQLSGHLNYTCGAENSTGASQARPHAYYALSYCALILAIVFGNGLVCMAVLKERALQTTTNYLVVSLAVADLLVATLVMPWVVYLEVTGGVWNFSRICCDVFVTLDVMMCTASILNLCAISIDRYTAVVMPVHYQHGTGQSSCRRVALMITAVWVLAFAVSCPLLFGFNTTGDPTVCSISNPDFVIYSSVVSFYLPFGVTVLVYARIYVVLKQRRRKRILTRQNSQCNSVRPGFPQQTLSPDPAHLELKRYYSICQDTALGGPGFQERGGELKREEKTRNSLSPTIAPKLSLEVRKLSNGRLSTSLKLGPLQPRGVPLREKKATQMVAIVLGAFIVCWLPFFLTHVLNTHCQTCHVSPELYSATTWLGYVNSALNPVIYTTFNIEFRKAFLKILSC
#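 Cells expressing the human receptor were seeded at 1500 cells/well, incubated overnight at 37 degrees C in 5% CO2, then exposed to library compounds with dopamine controls for 90 minutes at 37 degrees C before luminescent detection.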
# HepG2 viability = kills HepG2 cells in TGF-b inhibitor counter-screen | AID 588856 | hit rate 0.76% among 410,000 | HepG2 CAGA-GFP viability, ATP luminescence, 18 h | Potency, µM (titrated, usually from 46.1 µM), inactives show top-dose activity change, negative = cytotoxicity, most hits filed as cytotoxic; further: potency means the concentration at half of the fitted maximal effect
#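 CellTiter-Glo luminescence gave cytotoxicity after 18 hours at 37 degrees C. The cells were HepG2 CAGA-GFP in 1% FBS DMEM, stimulated with 500 pg/mL TGF-beta after compound addition. %Activity was normalised to no-cell wells (complete cell-killing) and DMSO (no toxicity), and curves were fitted and classified.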
# TGFb inhibitor = blocks TGF-b signaling; HepG2 CAGA-GFP TGF-b/SMAD3 reporter, GFP fluorescence, 18 h; TGF-beta stimulated, 500 pg/mL final; hit rate 1.2% among 410,000; Potency, µM (top dose mostly 46.1 µM), for the others: at the highest dose activity, negative = inhibition, actives largely listed as inhibitors; further: potency means the concentration at half of the fitted maximal effect; on the % scale 0 is the no-effect control and ±100 the full control effect; nearly all actives have a fitted effect of over 65% in size
#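 HEPG2 CAGA-GFP cells (1000/well, DMEM with 1% FBS) were pre-incubated 2 h at 37 degrees C, given compound by pin tool, then stimulated with TGF-beta at 500 pg/mL final for 18 h before per-cell GFP fluorescence imaging.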
# D3 ag = D3 dopamine receptor (human) agonism; hit rate 0.58% among 410,000; D3R DiscoveRx beta-arrestin cells, luminescence, 90 min; P35462; AID 652048; max activation, %; in the data active means max activation above about 30%; further: 0% is about no effect
#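 Agonist mode: compounds and dopamine controls were applied to plated cells for 90 min at 37 degrees C after an overnight attachment at 1500 cells/well. Luminescent read-out followed 30 - 60 minutes at room temperature with DiscoveRx detection reagent.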
# ATXN2 expr inh = ATXN2 expression inhibition; HEK-293 ATXN2-luciferase reporter, luminescence, 24 h; Potency, µM (top dose mostly 57 µM), for the others: top-dose activity change, negative = inhibition, usual class: inhibitors; hit rate 0.72% among 360,000; AID 1745845; further: potency means the concentration at half of the fitted maximal effect; on the % scale 0 is the no-effect control and ±100 the full control effect; nearly all actives have a fitted effect of over 55% in size
#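 ATXN2-luciferase reporter cells (luciferase flanked by upstream and downstream ATXN2 gene portions) were treated 24 h at 37 °C with compounds at up to 57 uM. SteadyGlo luminescence gave expression; GF-AFC fluorescence gave viability.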
# ATXN viability = viability counter-screen for ATXN expression inhibitors. S2 cells (HEK-293 line with an ATXN2-luciferase reporter) viability, CellTiter-Fluor protease fluorescence, 24 h. Potency, µM (titrated, usually from 56.7 µM), hits mostly cytotoxic. hit rate 0.49% among 400,000; further: potency means the concentration at half of the fitted maximal effect; nearly all actives have a fitted effect of over 40% in size
# * = called active by the depositor; i = inactive; ? = inconclusive; . = no result shown; ! = a repeat was not active; [ ] = remark or other dose. Hits are enriched below; roughly 4.7% of the tested compounds scored in any of these assays. Unless noted, the call rests on the fitted dose curve; in most records, active means well fitted curve in the direction sought with a large enough effect; inconclusive means small, poorly fitted or top-dose-only effect, or another doubt; inactive means no such curve, though single readings can be large; an effect the other way counts as inactive or inconclusive.
SMILES,DRD3 antagonist,HepG2 viability,TGFb inhibitor,D3 ag,ATXN2 expr inh,ATXN viability
CCC(C)[C@H]1COCCS(=O)(=O)N1Cc1ccc(Br)cc1 (stereo partly specified),8,-19%,-4%,-5,-7%,i
Cc1ccc(CNC(=O)c2ccc3c(=O)n4c(-c5ccc(C)cc5)csc4nc3c2)cc1,-18,-4%,-2%,-11,-1%,i
CN(CCCNC(=O)c1ccc(/C=N/O)nc1)CCCN(C)Cc1ccccc1,-28,-30%,-4%,-9,?,?
COc1ccc(CN2CCN(C(=O)c3cccs3)CC2)c(OC)c1OC,-86*,20%,3%,-13,-6%,i
O=C(Cn1sc2ccccc2c1=O)Nc1ccc(F)cc1,-78*,22µM*,18µM*,-17,?,.
CCN(CC)c1ccc(NC(=O)C2COc3ccc(OC)cc3C2)c(C)c1 (stereo unspecified),.,-34%,8.9µM*,-20,?,?
Fc1ccc(-[n+]2nc(Nc3ccccc3)sc2-c2c3ccccc3cc3ccccc23)cc1,-63*,11µM*,11µM*,-19,25µM*,11µM*
O=C(Nc1ccc(C(F)(F)F)cc1)C(Cc1ccccc1)n1cccc1 (stereo unspecified),.,-73%,?,-9,.,.
Clc1cccc(Cl)c1OCCCCN1CCCCC1,11,-18%,-6%,-11,-10%,i
COC(=O)c1c(-c2ccc(SC)cc2)sc2ccc(OC)cc12,16,-12%,-9%,38*,28%,i
COC(=O)C1Cc2c([nH]c3ccccc23)C2(CCN(Cc3ccccc3)CC2)N1 (stereo unspecified),-93*,-53%,?,-23,-22%,i
CC(C)Nc1ccc(Nc2ccnc3cc4ccccc4cc23)cc1,-79*,11µM*,?,-26,?,.
CC(C)(C)c1ccc(OCCCNCc2ccccc2)cc1,?,-88%,?,-25,-3%,i
Cc1cccc(N2CCN(c3ccc(C(=O)O)cc3NC(=O)c3cccc(Cl)c3)CC2C)c1 (stereo unspecified),.,-22%,-38%,-10,6%,i
Cc1cccc(CNc2ncnc3ccc(-c4cccnc4)cc23)c1,.,-24%,?,.,-7%,i
Cc1ccc(-c2nnc(N3CCCCC3)c3ccccc23)cc1S(=O)(=O)N1CCN(C)CC1,-83*,-25%,?,-18,-7%,i
CCC1=NN(C(=O)c2ccc([N+](=O)[O-])cc2)C(O)(c2ccccc2)C1 (stereo unspecified),?,13µM*,?,-17,?,28µM*
CC(=O)Nc1ccc(NC(=O)C2Cc3c(-c4cccc(NC(C)=O)c4)ccnc3O2)cc1 (stereo unspecified),0,1%,21%,-14,7%,i
NC(N)=Nc1nc(-c2ccccc2)c2cc(F)ccc2n1,-7,-79%,?,-14,?,5.6µM*
O=C(CCl)N(c1ccccc1)c1ccccc1,-12,11µM*,?,-6,?,.
CCOC(=O)c1cc(CC)sc1NC(=O)c1ccc(N2C(=O)CCC2=O)cc1,17,3.5µM*,-1%,51*,-3%,i
O=C1C(Cl)=C(NCCCN2CCOCC2)C(=O)c2ccccc21,?,-42%,?,2,?,?
Cc1ccc(CSCC(=O)N2CCN(c3ccccc3F)CC2)cc1,.,-19%,-13%,0,.,.
O=C(c1ccccc1)N1CCCC(c2nc3c(nnn3Cc3ccc(F)cc3F)c(=O)[nH]2)C1 (stereo unspecified),.,-15%,-16%,7,7%,i
CCn1c(-c2ccccc2F)nc2cc(NC(C)=O)cc(C(=O)NCc3ncc(C)[nH]3)c21,.,.,.,.,.,i
SMILES,DRD3 antagonist,HepG2 viability,TGFb inhibitor,D3 ag,ATXN2 expr inh,ATXN viability
NC(Cc1ccc(C(F)(F)F)cc1)c1csc(Nc2ccc(C(=O)c3ccccc3)cc2)n1 (stereo unspecified),103,22µM*,?,7,32µM*,i
CCOc1ccc(C(=O)Nc2ccc(S(=O)(=O)N3CCCCC3c3cccnc3)cc2)cc1 (stereo unspecified),.,-40%,?,-5,18µM*,?
Cc1cnccc1/C=C/c1ccc(N)cc1,.,-23%,5%,.,.,.
CCOc1cc(/C=C2\SC(=N)N(c3nccs3)C2=O)ccc1OCCN1CCOCC1,7,-24%,0%,5,22µM*,?
COC(=O)c1c(NC(=O)c2cc(=O)c3cc(C)cc(C)c3o2)sc2c1CCC2,.,4%,37%,14,3%,?
COc1ccc(CN2C(=O)C(CC(=O)NC3CCCC3)CC(C(=O)N(C(C)C)C(C)C)=C2C)cc1 (stereo unspecified),-23,9%,-3%,-9,-2%,i
Cc1cc(C)n(CCCNCC(O)c2ccccc2)n1 (stereo unspecified),-64*!,24%,25%,-27,-5%,i
CCOC(=O)C[C@H]1c2cc(F)ccc2S(=O)(=O)N1Cc1cc(OC)c(OC)c(OC)c1,.,-15%,?,.,.,.
COc1ccc2nc3sc(C(=O)NCCN4CCc5ccccc5C4)cc3cc2c1,-68*,-38%,-15%,-51,-13%,i
Cc1ccc(Cl)cc1NC(=O)c1cc(CN2CCCC2)on1,.,-32%,3%,0,3%,i
CCCCCCCCCCC(C)(C)C(=O)Nc1c(OC)cc(OC)cc1OC,.,-15%,?,.,.,.
Cc1ccc(-c2ccc(CN3C(CC(C)C)C(=O)N(Cc4cn(CCC5OCCCO5)nn4)CCS3(=O)=O)cc2)cc1 (stereo unspecified),-2,-57%,?,1,28µM*,.
O=C(Cn1sc2ccccc2c1=O)Nc1ccc(Cl)cc1,-22,-57%,11µM*,-4,-20%,?
C[C@@H]1CC=C[C@H]2[C@H]1C(=O)N(Cc1ccccc1)[C@H]2c1ccc(C(F)(F)F)cc1,-5,-22%,22µM*,-10,-17%,i
O=C(NC(c1ccc(Cl)cc1)c1cnccn1)C1CCN(CCCOc2ccccc2)CC1 (stereo unspecified),-84*,-10%,31%,-13,-9%,i
COC(=O)c1sc(NC(=O)c2ccco2)nc1C,13,-11%,0%,4,19%,i
c1cc2c(cc1Cn1cnnn1)OCO2,-57*,-5%,-2%,-7,0%,i
CC(O)c1cccc(-c2ccc(CN3C[C@]4(CO)O[C@@H](CO)C[C@@H]4S3(=O)=O)cc2)c1 (stereo partly specified),3,4%,-19%,45*,2%,i
C=C1C[C@@]2(O)O[C@@]3(C[C@H]2C(C)C)[C@H](C)CC[C@H]13,.,.,.,.,-3%,.
C=C[C@@H]1c2cc(C)ccc2N(S(=O)(=O)c2ccc(C)cc2)[C@H](c2ccc(C(C)(F)F)cc2)C1(C#N)C#N,.,-6%,-12%,.,.,.
Cc1nc2scc(-c3ccccc3)c2c(=O)n1N,-15,-4%,16%,5,1%,i
Cc1cccc(Cl)c1OCCN1CCCC1,?,3%,-3%,-10,0%,i
Oc1c(C(Nc2cccnc2)c2ccc(C(F)(F)F)cc2)ccc2cccnc12 (stereo unspecified),.,-48%,?,.,.,.
